Experimental data published in PubChem BioAssay (NCI).
Compounds without any hit were thinned out: in the full panel of roughly 83,000, 20% have a hit.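 How to read the values: 0–100, growth inhibition (40 = 60% inhibited); 0, no net growth; -100 to 0, cell death (-40 = 40% of starting cells died; -100 = all dead).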 Values without a mark were called inactive. Active and inactive are the calls of the source. Rule for the calls: active = growth percent below 10; inactive = the rest.

system: EKVX NSCLC; test: NCI-60 one-dose screen, 48 h (100 = growth as untreated, 0 = no growth, -100 = all killed); settings: 10 µM unless noted

Structure (SMILES)	growth
O=Cc1ccc([N+](=O)[O-])s1	114%
CC(C)(C)n1cc(-c2ccnc(NCCCNS(=O)(=O)c3ccc(F)cc3)c2)c(-c2cccc(F)c2)n1	57.3%
O=C1C(Cl)=C(Nc2ccc(O)cc2)C(=O)N1Cc1ccc(Cl)cc1	79%
COc1cc(CNC(=O)CCCC/C=C/C(C)C)ccc1OCc1nnc(Nc2ccc([N+](=O)[O-])cc2)o1	74.7%
O=C(N/N=C/c1ccc(F)cc1)c1ccc(C(F)(F)F)nc1Nc1cccc(C(F)(F)F)c1	4.22% (active)
C=C(C)[C@@H]1CC[C@]2(C(=O)NCCNCCN)CC[C@]3(C)[C@H](CC[C@@H]4[C@@]5(C)C/C(=C/c6ccncc6)C(=O)C(C)(C)[C@@H]5CC[C@]43C)[C@@H]12	92.2%
O=C(COc1ccc(-c2nc3ccccc3[nH]2)cc1)N=Nc1c(O)[nH]c2ccc(Cl)cc12	95.7%
C/C(=N/O)c1ccc(F)cc1	105%
COc1ccc(C2=Nc3c/c(=C\c4c(O)[nH]c5ccc(Cl)cc45)ccc3=N2)cc1	56.6%
CCOC(=O)c1cnc2ccccc2c1Cl	103%
CCCc1cc(NC)nc(S(=O)(=O)CC)n1	104%
COc1ccc(/C=C2\C(=O)N=C3N2NC(c2cc(Br)ccc2O)C=C(C)N3c2ccccc2)cc1 (stereo not given)	105%
O=S(=O)(NCCNc1nccc(-c2c(-c3cccc(F)c3)nc3occn23)n1)c1ccc(Br)cc1	89.5%
CCn1cc(C(=O)N/N=C/c2cccs2)c(=O)c2cc(F)c(N3CCNC(C)C3)c(F)c21 (stereo not given)	34.1%
Cn1c(=O)c2[nH]c(N/N=C/c3ccccc3Br)nc2n(C)c1=O	128%
CCCCCCNC(=O)Oc1ccc(/C(=C(/C)Cc2ccc(OC)cc2)c2ccc(OCCCN(C)C)cc2)cc1	83%
O=C(OCc1ccc2cccc(O)c2n1)N1CCN(C(=O)c2cc3cc(F)ccc3[nH]2)CC1	-87.8% (active)
CC(=O)[C@@H]1CCC=C2CC[C@]3(C)[C@@H](CC[C@@H]4[C@@]5(C)CCCNC(C)(C)[C@@H]5CC[C@]43C)[C@H]21	-47.8% (active)
O=c1oc2ccc([N+](=O)[O-])cc2cc1Br	102%
S=C(Nc1ccc(-c2nc(N3CCOCC3)c3cccn3n2)cc1)Nc1cccnc1	46.7%

Structure (SMILES)	growth
O=C1/C(=C/c2ccc(-c3ccc(Br)cc3)o2)SC(=S)N1CCc1ccc(O)cc1	77.2%
CCOC(=O)CSc1ncnc2c1c(-c1ccccc1)c(-c1ccccc1)n2-c1ccc(C)cc1	43.9%
CCNc1cc(-c2cccc(OC(F)(F)F)c2)nc2ccc(N3CCCC3)cc12	17.1%
CCCCNC(=O)Oc1ccc(/C(=C(/CC)Cc2ccccc2)c2ccc(OCCN3CCCCCC3)cc2)cc1	59.2%
COc1ccc(-c2nc3c(c(-c4ccccc4)nn3-c3ccccc3)c(-c3ccc(N4CCOCC4)cc3)c2C#N)cc1	100%
COc1cc(-c2csc(NC(=O)c3cc(-n4cnc(C)c4)cc(C(F)(F)F)c3)n2)cc(OC)c1OC	69.1%
COc1cc(CNS(=O)(=O)c2ccc(C)cc2)ccc1OCc1cn(-c2ccc(Br)cc2)nn1	93.1%
Nc1ncnc2c1N=C(c1ccc3c(c1)OCO3)CC(c1ccc([N+](=O)[O-])cc1)N2 (stereo not given)	87.4%
COc1ccc(-c2nc3c(c(-c4ccccc4)nn3-c3ccccc3)c(-c3ccc(N4CCN(C)CC4)cc3)c2C#N)cc1	104%
CCOC(=O)C(=Cc1cccc(Cl)c1)C(=O)OCC	78.7%
O=C1NC(=O)c2c1c1c3ccccc3ccc1c1[nH]c3ccc(Br)cc3c21	18%
CC1(c2ccccc2O)NN=C(/N=C/c2cccc([N+](=O)[O-])c2)N1C(Cc1c[nH]c2ccccc12)C(=O)O (stereo not given)	77.6%
CCOP(=O)(OCC)c1nc(-c2ccccc2)oc1NCc1cccnc1	104%
CCOC(=O)c1cn2ncnc(Oc3ccc(NC(=O)NC4CCCCC4)c(Cl)c3)c2c1C	74.3%
COC(=O)c1cc(-c2ccccc2)[nH]c1N/N=C/c1c(Cl)cccc1Cl	-1.92% (active)
COc1ccc(-c2nnc(-c3ccc4c(c3)nc(-c3ccncc3)n4C3CCCCC3)o2)cc1	64%
CC(C)(C)c1cc(-c2nc3ccc(N4CCN(S(C)(=O)=O)CC4)cc3[nH]2)cc(C(C)(C)C)c1O	101%
CCCCN1C(=O)/C(=c2\sc3n(c2=O)C2C(NN=3)N(CC)C(=O)N2CC)c2ccccc21 (stereo not given)	52.1%
N#Cc1nn(-c2cc(=O)[nH]c3ccc(Cl)cc23)c(N)c1C#N	94%
Cc1ccc(-n2c(=S)[nH]c3sc4c(c3c2=O)CCC(=O)C4)cc1	93.7%
